According to PubChem BioAssay (EPA / NIEHS):
Inconclusive results are not listed. Calls of active or inactive are those of the source. How the source made its calls: active means hit-call score of the fitted dose curve at least 0.9, where 1 is the maximum; inconclusive means response in the unintended direction; inactive means score below 0.9.

Key:
[1] = molecular target: human Opioid Receptor Mu (Opiate Mu), OPRM1 (gene 4988) (UniProt P35372); assay: NVS_GPCR_hOpiate_mu: NovaScreen (NVS) G Protein-Coupled Receptor Assay for human Opioid Receptor Mu (Opiate Mu) (AID 2283290);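 further: hits lower bound tracer signal versus DMSO meaning displacement of the ligand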
How it was run: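 Cell-free radioligand binding to membranes from CHO cells expressing the receptor; bound tracer measured by filter-based scintillation counting 2.5 hours after dosing. Loss of signal versus DMSO baseline reflects displacement; primary screen at 25 uM in duplicate, actives followed up in concentration series.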

[2] = molecular target: guinea pig Bradykinin Receptor B2 (BK2), BDKRB2 (gene 100135486) (UniProt O70526); assay: NVS_GPCR_gBK2: NovaScreen (NVS) G Protein-Coupled Receptor Assay for guinea pig Bradykinin Receptor B2 (BK2) (AID 2283292)
How it was run: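 Radioligand displacement on guinea pig ileum membranes for 1 h, read by filter-based scintillation counting; loss of signal relative to DMSO. Compounds were screened in duplicate at 25 uM, and those passing the threshold were retested in concentration-response up to 50 uM.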

[3] = molecular target: rat Serotonin, 5-Hydroxytryptamine Receptor 1 (5HT1), Non-Selective Binding, Htr1a (gene 24473) (UniProt P19327); assay: NVS_GPCR_r5HT1_NonSelective: NovaScreen (NVS) G Protein-Coupled Receptor Assay for rat Serotonin, 5-Hydroxytryptamine Receptor 1 (5HT1), Non-Selective Binding (AID 2283286)
How it was run: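 Rat cortical membranes, radioligand displacement, 1 h incubation, read by filter scintillation. Primary screen in duplicate at 25 uM. Hits (e.g. ≥30% inhibition) went to concentration-response up to 50 uM, fitted as loss of binding versus DMSO.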

[4] = system: 5-hydroxytryptamine receptor 2C (pig); assay: NVS_GPCR_p5HT2C: NovaScreen (NVS) G Protein-Coupled Receptor Assay for pig Serotonin, 5-Hydroxytryptamine Receptor 2C (5HT2C) (AID 2283288)
How it was run: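 Pig choroid plexus membranes; radioligand competitive binding, filter-based scintillation counting, read 1 h after dosing. Primary screen in duplicate at 25 uM; actives then run as concentration series; loss of signal versus DMSO baseline.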

[5] = molecular target: rat Adrenergic, Alpha 1, Non-selective Receptor (Adra1), Adra1a (gene 29412) (UniProt P43140); assay: NVS_GPCR_rAdra1_NonSelective: NovaScreen (NVS) G Protein-Coupled Receptor Assay for rat Adrenergic, Alpha 1, Non-selective Receptor (Adra1) (AID 2283289)
How it was run: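 Rat forebrain membranes; radioligand displacement read by filter-based scintillation counting 1 h after dosing. Primary screen in duplicate at 25 uM; hits (e.g. ≥30% inhibition) rerun as concentration–response to 50 uM max. Fitted versus DMSO.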

[6] = molecular target: rat Serotonin, 5-Hydroxytryptamine Receptor (5HT), Non-Selective Binding, Htr1a (gene 24473) (UniProt P19327); assay: NVS_GPCR_r5HT_NonSelective: NovaScreen (NVS) G Protein-Coupled Receptor Assay for rat Serotonin, 5-Hydroxytryptamine Receptor (5HT), Non-Selective Binding (AID 2283295)
How it was run: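 Radioligand displacement on rat cortical membranes, 1 h incubation, filter-based scintillation counting. Primary duplicates at 25 uM, actives retested in concentration series; loss of signal fitted against DMSO as baseline.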

[7] = molecular target: mouse Cholecystokinin, CCK2 Receptor (CCKB), Cckbr (gene 12426) (UniProt P56481); assay: NVS_GPCR_mCKKBCentral: NovaScreen (NVS) G Protein-Coupled Receptor Assay for mouse Cholecystokinin, CCK2 Receptor (CCKB) (AID 2283293)
How it was run: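 Radioligand displacement binding on mouse forebrain membranes, 2 h exposure, filter-based scintillation counting. Primary screen in duplicate at 25 uM; actives (e.g. ≥30% inhibition) retested in concentration-response up to 50 uM; loss of binding signal relative to DMSO.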

Chain of human Opioid Receptor Mu (Opiate Mu), OPRM1 (gene 4988) (P35372 whole entry, looked up): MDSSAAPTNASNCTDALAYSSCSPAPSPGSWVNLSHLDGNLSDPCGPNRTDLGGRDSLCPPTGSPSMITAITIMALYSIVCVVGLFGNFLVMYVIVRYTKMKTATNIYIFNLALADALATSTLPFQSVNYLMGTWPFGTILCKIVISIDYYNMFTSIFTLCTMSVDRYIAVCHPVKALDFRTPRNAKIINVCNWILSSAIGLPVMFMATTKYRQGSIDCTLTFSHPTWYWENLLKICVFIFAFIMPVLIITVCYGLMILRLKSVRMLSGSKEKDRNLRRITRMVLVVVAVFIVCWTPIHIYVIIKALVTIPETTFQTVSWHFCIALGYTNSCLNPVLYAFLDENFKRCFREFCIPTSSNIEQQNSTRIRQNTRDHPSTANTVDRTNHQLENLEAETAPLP
Chain of rat Adrenergic, Alpha 1, Non-selective Receptor (Adra1), Adra1a (gene 29412) (P43140 whole entry, looked up): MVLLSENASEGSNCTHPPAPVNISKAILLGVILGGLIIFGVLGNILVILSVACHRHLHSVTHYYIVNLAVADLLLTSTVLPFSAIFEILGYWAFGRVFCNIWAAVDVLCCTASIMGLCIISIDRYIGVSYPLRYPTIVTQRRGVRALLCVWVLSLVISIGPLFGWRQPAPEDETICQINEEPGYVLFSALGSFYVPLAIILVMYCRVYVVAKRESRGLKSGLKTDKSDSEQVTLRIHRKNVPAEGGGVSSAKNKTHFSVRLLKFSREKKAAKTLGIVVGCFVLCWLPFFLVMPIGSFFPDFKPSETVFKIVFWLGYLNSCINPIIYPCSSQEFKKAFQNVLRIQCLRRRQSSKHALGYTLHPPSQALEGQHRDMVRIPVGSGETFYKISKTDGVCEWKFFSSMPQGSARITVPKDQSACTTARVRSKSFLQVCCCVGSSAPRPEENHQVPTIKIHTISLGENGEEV
Chain of guinea pig Bradykinin Receptor B2 (BK2), BDKRB2 (gene 100135486) (O70526 whole entry, looked up): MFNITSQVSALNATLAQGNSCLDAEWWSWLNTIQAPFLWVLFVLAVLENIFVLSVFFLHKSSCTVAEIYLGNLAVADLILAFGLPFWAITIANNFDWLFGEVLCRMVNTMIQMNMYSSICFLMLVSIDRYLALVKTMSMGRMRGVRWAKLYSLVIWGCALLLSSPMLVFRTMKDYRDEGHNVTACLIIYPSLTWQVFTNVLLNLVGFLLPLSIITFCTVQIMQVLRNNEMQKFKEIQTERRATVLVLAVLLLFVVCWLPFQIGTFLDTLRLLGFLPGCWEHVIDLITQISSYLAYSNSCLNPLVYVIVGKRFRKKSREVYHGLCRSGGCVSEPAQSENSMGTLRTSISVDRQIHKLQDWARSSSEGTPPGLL
Chain of mouse Cholecystokinin, CCK2 Receptor (CCKB), Cckbr (gene 12426) (P56481 whole entry, looked up): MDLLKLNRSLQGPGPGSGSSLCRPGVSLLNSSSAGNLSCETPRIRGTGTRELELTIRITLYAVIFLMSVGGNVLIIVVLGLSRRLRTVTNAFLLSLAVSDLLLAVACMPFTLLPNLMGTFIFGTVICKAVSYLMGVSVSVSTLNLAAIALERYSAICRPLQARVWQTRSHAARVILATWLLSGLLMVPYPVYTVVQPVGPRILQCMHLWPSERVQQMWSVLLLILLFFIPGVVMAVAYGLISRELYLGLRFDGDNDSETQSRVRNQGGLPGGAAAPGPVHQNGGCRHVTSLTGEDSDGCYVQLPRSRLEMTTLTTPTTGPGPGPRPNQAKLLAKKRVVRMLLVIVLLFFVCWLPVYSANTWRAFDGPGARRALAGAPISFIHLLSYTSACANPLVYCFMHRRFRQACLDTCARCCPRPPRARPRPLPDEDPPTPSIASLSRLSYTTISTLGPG
Chain of rat Serotonin, 5-Hydroxytryptamine Receptor 1 (5HT1), Non-Selective Binding, Htr1a (gene 24473) (P19327 whole entry, looked up): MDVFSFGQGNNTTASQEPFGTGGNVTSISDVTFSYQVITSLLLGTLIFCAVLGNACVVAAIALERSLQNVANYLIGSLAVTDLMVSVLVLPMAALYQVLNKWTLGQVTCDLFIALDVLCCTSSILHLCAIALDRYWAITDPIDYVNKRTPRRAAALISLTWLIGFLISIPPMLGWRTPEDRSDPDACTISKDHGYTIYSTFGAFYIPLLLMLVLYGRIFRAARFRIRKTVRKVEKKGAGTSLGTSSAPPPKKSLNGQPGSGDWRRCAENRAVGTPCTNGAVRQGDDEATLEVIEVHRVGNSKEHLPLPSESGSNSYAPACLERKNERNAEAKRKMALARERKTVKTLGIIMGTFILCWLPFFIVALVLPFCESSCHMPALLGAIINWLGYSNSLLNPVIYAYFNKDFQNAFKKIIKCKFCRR
Chain of rat Serotonin, 5-Hydroxytryptamine Receptor (5HT), Non-Selective Binding, Htr1a (gene 24473) (P19327 whole entry, looked up): as above

CC(C)(C)c1cc(O)ccc1O
outcome [1]: inactive

O=C(OC1CCCCC1)c1ccccc1C(=O)OC1CCCCC1
outcome [1]: inactive

O=C(Nc1ccc2[nH]ccc2c1)c1cc2cc(F)ccc2n1Cc1cccc(F)c1
outcome [1]: inactive
outcome [2]: inactive

CCC(=O)C(CC(C)N(C)C)(c1ccccc1)c1ccccc1 (stereo unspecified)
outcome [3]: inactive
AC50 [4]: 1.91 µM (active)
AC50 [5]: 18.1 µM (active)
AC50 [6]: 7.26 µM (active)

CCOP(=S)(OCC)SCSP(=S)(OCC)OCC
outcome [1]: inactive

O=[N+]([O-])c1ccc(O)c([N+](=O)[O-])c1
AC50 [7]: 25 µM (active)

CCOC(=O)Nc1cccc(OC(=O)Nc2ccccc2)c1
AC50 [4]: 20.3 µM (active)
